Source: PubChem BioAssay (NCI)
About 83,000 compounds went through this panel and 20% of them were active in at least one assay; those are over-represented in the sample as a whole.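 Interpretation: 100, growth as untreated; towards 0, rising growth inhibition; 0, no net growth; 0 to -100, cell death. Compounds scoring below 10 were considered active.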 Values without a mark were called inactive. The source made the active and inactive calls.

Tests used:
Experiment in all cases: NCI-60 one-dose screen, 48 h (100 = growth as untreated, 0 = no growth, -100 = all killed)
Conditions in all cases: 10 µM unless noted
T-47D breast = tested on: T-47D breast
BT-549 breast = tested on: BT-549 breast
MDA-MB-435 melanoma = tested on: MDA-MB-435 melanoma
SW-620 colon = tested on: SW-620 colon
MCF7 breast = tested on: MCF7 breast
HCT-116 colon = tested on: HCT-116 colon
HCC-2998 colon = tested on: HCC-2998 colon
KM12 colon = tested on: KM12 colon

Row | SMILES | growth (T-47D breast) | growth (BT-549 breast) | growth (MDA-MB-435 melanoma) | growth (SW-620 colon) | growth (MCF7 breast) | growth (HCT-116 colon) | growth (HCC-2998 colon) | growth (KM12 colon)
1 | COc1ncc(-c2ccc3nccc(C#CCCCCC(=O)O)c3c2)cc1NS(=O)(=O)c1ccc(F)cc1F | -18.1% (active) | 4.54% (active) | 29.5% | 50.7% | 6.95% (active) | 41.1% | 29.4% | 41.6%
2 | Cn1cc(-c2nnc(-c3cn(C)c4ncccc34)s2)c2ccccc21 | 47.9% | 68.3% | 9.15% (active) | 61.6% | 58.6% | 76.6% | 82.6% | 25.4%
3 | C[n+]1c(-c2ccccc2)c2cc(N)ccc2c2ccccc21 | 11.9% | 0.585% (active) | 31.5% | 40.5% | 13% | 30.4% | 40.5% | 19.1%
4 | Clc1ccc(N2CCN(CCCN3CCN(c4cccc(Cl)c4)CC3)CC2)cc1 | 40.2% | 29.4% | 62.4% | 66.5% | 44.6% | 36.6% | 66.8% | 59.5%
5 | O=C1COCCN1c1ccc(Nc2nc(Cl)nc(N3CCOCC3)n2)cc1 | 88.5% | 97.1% | 99.5% | 105% | 85.5% | 101% | 89.1% | 93.8%
6 | CCN(CC)CCCC(C)Nc1ccnc2cc(Cl)c(SCc3ccccc3)cc12 (configuration not stated) | -58.3% (active) | -81% (active) | -71.2% (active) | -85.3% (active) | -49.5% (active) | -67.8% (active) | -84.1% (active) | -32.4% (active)
7 | CC[C@]1(O)CC2CN(CCc3c([nH]c4ccccc34)[C@@](C(=O)OC)(c3cc4c(cc3OC)N(C=O)[C@H]3[C@@](O)(C(=O)OC)[C@H](OC(C)=O)[C@]5(CC)C=CCN6CC[C@]43[C@@H]65)C2)C1 (some centres not stated) | 91% | 15.7% | -25.7% (active) | 24% | 21.9% | 5.51% (active) | 0.206% (active) | -30.7% (active)
8 | Cc1nn(-c2ccccc2)c(N2CCOCC2)c1-c1nc2ccc([N+](=O)[O-])cc2[nH]1 | 95.8% | 96.8% | 96.1% | 116% | 96.6% | 97.8% | 133% | 103%
9 | COc1cc2c(c(OC)c1OC)-c1ccc(NNC(N)=S)c(=O)cc1[C@@H](NC(C)=O)CC2 | 70.7% | -5.6% (active) | -12.2% (active) | 24.9% | 10.1% | 2.28% (active) | 11.4% | -35.6% (active)
10 | O=C1/C(=C\c2cccn2Cc2ccccc2)c2ccccc2N1c1c(Cl)cccc1Cl | -35.7% (active) | 81% | 91% | 85.7% | 6.23% (active) | 27.1% | 22.1% | 4.07% (active)
11 | CCCCNC(=O)NS(=O)(=O)Cc1ccccc1 | 113% | 104% | 116% | 108% | 96.6% | 112% | 110% | 109%
12 | NC(=O)c1cccc(-c2ccc(S(=O)(=O)Nc3ccc4c(c3)N(C(=O)C3CC3)CCC4)cc2)c1 | 26.1% | 96.7% | 1.89% (active) | 32.3% | 22.9% | 98.2% | 64.5% | 18.9%
13 | COc1ccc(NCc2cn(-c3ccc(C(=O)O)cc3)nc2-c2ccc(C(=O)O)cc2)cc1C(F)(F)F | 92.7% | 98% | 101% | 97.2% | 96.1% | 104% | 104% | 102%
14 | CC(C)OC(=O)Nc1cc(F)c(F)cc1F | 104% | 104% | 103% | 99.2% | 94.3% | 110% | 101% | 101%
15 | CCCCCCCCCCCCNC(=S)N/N=C/c1ccccc1O | 42.2% | 108% | 80.5% | 91.8% | 51% | 62.2% | 78.2% | 68.8%
16 | Cc1ccc(NC(=O)N[C@@H](Cc2cc(F)cc(F)c2)C(=O)N[C@@H]2C(=O)N3CCC[C@H]3C(=O)N3CCOC[C@H]3C(=O)N[C@@H](C)C(=O)N3C[C@H](C)C[C@H]3C(=O)O[C@H]2C)cc1 | 27% | 19.6% | 21% | 34.5% | 25% | 12.5% | 34.5% | 38.9%
17 | CCOC(=O)c1ccc2nc(-c3c(C)nn(-c4ccccc4)c3N3CCOCC3)[nH]c2c1 | 73% | 93.4% | 99.4% | 97.3% | 88.6% | 93.2% | 95.9% | 96.9%
18 | CCOC(=O)c1cc(C(=O)c2ccc(OC)c(OC)c2)n2ccc(-c3ccccn3)cc12 | 23.1% | 93.6% | 70.7% | 58.6% | 73.3% | 99.9% | 90.5% | 77.4%
19 | CCOC(=O)c1nn(C2CCCCO2)c2ccc(NC(=O)CN3CCCC3)cc12 (configuration not stated) | 102% | 94.3% | 102% | 97.2% | 95.9% | 89.9% | 101% | 103%
20 | CCCCCCSc1ncnc2nc[nH]c12 | 73.1% | 82.6% | 84.9% | 101% | 94.6% | 85.1% | 93.5% | 86%
21 | O=C1Nc2ccccc2/C1=C/C(=O)c1ccc(N2CCCCC2)cc1 | 59.9% | 90.8% | 88.2% | -22.7% (active) | 68.9% | 92.7% | 105% | 90.5%
22 | CC(C)=CCC[C@](C)(O)[C@H]1CC[C@]2(C)[C@@H]1CC[C@@H]1[C@@]3(C)CC/C(=N/O)C(C)(C)[C@@H]3CC[C@]12C | 7.5% [100 µM] (active) | 1.19% [100 µM] (active) | 5.38% [100 µM] (active) | -48% [100 µM] (active) | 10% [100 µM] | -9.52% [100 µM] (active) | 10.9% [100 µM] | 15.8% [100 µM]
23 | Cc1ccccc1-n1nnc(C(=O)Nc2nc3ccc(F)cc3s2)c1C | 18.1% | 36.8% | 59.2% | 85.5% | 65.3% | 46.5% | 78.6% | 72.4%
24 | CC1(C)CC(=O)c2c(ccc(C(=O)C[C@@H](N)CO)c2N)O1 | 29.5% | -4.27% (active) | 39.5% | 7.17% (active) | 8.5% (active) | 8.56% (active) | -20.4% (active) | 11%
25 | CC[C@@](C)(NC(=O)[C@H](C)NC(=O)CCNC(=O)C(C)(C)NC(=O)[C@H](C)NC(=O)[C@@H]1CCCN1C(=O)[C@@](C)(CC)NC(=O)[C@H](Cc1ccccc1)NC(=O)C1CCCN1C(=O)C(C)(C)NC(=O)C1CCCN1C(=O)C(C)(C)NC(C)=O)C(=O)NCCC(=O)N[C@@H](CC(C)C)C(=O)NC(C)(C)C(=O)NCCC(=O)N[C@@H](CC(C)C)C(=O)NC(C)(C)C(=O)NC(C)(C)C(=O)N[C@@H](CC(C)C)C(=O)NCCC(=O)NCO (some centres not stated) | -66.9% (active) | -97.3% (active) | -89.2% (active) | -79.2% (active) | -84.9% (active) | -94.6% (active) | -96.1% (active) | -94.8% (active)
26 | COc1cc2c(cc1OCCCCCOc1ccc(-n3c(C)nc4ccccc4c3=O)cc1)N=C[C@@H]1CCCN1C2=O | -7.89% (active) | -89.2% (active) | -58.1% (active) | -13.8% (active) | -53.6% (active) | 0.749% (active) | -61.7% (active) | -45.7% (active)
27 | O=C(C[n+]1ccn(CC(OCc2ccc(Cl)cc2Cl)c2ccc(Cl)cc2Cl)c1)c1ccc(F)cc1 (configuration not stated) | -71.6% (active) | -94.9% (active) | -92.5% (active) | -89.9% (active) | -84% (active) | -97.1% (active) | -94.6% (active) | -89.1% (active)
28 | N#C/C(C(=O)c1ccccc1)=C1/C(=O)Nc2ccc(F)cc21 | 80.5% | 102% | 107% | 101% | 96.4% | 103% | 104% | 109%
29 | Nc1nnc(CSc2nnc3n(Cc4ccccc4)c(=O)c4c5c(sc4n23)CCCC5)s1 | 74% | 117% | 106% | 110% | -30.9% (active) | 89.5% | 105% | 121%
